This assay deals with THRa homodimer (NR concentration 90 nM). Put plainly: PBM binding z-score (relative to random genomic background probes); higher = stronger binding; sequences stand for … in GC…GCGATTGACAGCGTAGAATGAAGG
An outline of the steps:
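Each nuclear receptor dimer, without ligand, was incubated for 1 h on custom Agilent 4×180K protein-binding microarrays. Binding was detected with antibodies against each partner (one per run), and scanned fluorescence was regression-normalized. The binding z-scores are referenced to random human genomic background probes.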
TATGCTAGGTCAACGATGGTCAGCTAATCTGCTA: the PBM binding z-score was 0.639.

The sequence AGATGTAGGTTACATCCGGGTCATTCAGGCTATG displayed a PBM binding z-score of 2.08.

TCTATTAGTTGATTAGGACAACCGAAACAGCGGA gave a PBM binding z-score of 1.63.

CTCTAAAGGTCGGTTGAGGTGAGTATACGGATAA displayed a PBM binding z-score of 1.17.

In turn, CTGACTGGGGCAAAGGTTACCATACTCAGTACGA showed a PBM binding z-score of 0.233.

In turn, CCTAGCAGGCCAGAGTCACTCAAGCATTTCGCTT displayed a PBM binding z-score of -0.769.

Regarding GATACAGGGTCAGCTAGCGGCCAGAGTATGGAAA, the PBM binding z-score is -0.0331.

On to CCTTACGGGTCACGAGGTTATTGCACGACGAGCG, for which the PBM binding z-score worked out at 1.4.

Take TCGAGTAGGTTAGTCGGGGCATTGAGCCAACATA: the PBM binding z-score is -0.457.

CCGACTGGGGCAAAGGTTCCCATACTCAGTACGA gave a PBM binding z-score of -0.168.

Take TGTCTAAGTTCAAAGGTAACGTAAGTATCCACAC: the PBM binding z-score is 0.485.

Sequence GCATATCGGTAATACAAGGTGAAAGTCCGATTGT showed a PBM binding z-score of 0.911.

In turn, TCTATTAGTTGAAGGGCAACCGTCGAGTCCGTTT returned a PBM binding z-score of 0.122.

Consider CCGACTGGGGCAAAGGTTACCGTACTCAGTACGA, for which the PBM binding z-score is -0.542.

With CCGACTGGAGCAAAGGTTACCATACTCAGTACGA, the PBM binding z-score turned out to be 0.122.

In the case of ATCTCTAGGTAAGCCTCAGTTCAGTGAAGAACGC, the PBM binding z-score stood at 1.15.

The sequence GCCTACGGGTCAAAGGTTATAGCATGAATAGAAT yielded a PBM binding z-score of -0.143.

In turn, AGAATGAGGTTATACGTAGATCAGGGAAGAAAGT displayed a PBM binding z-score of 0.863.

With ACTCGGAGGACAAAAGTCAGAGCTACGCCAGTGA, the PBM binding z-score was -0.517.

In turn, AGTCAAAGTTCGGGACGAGGTAACGTAAAGCACG displayed a PBM binding z-score of 1.13.

The sequence CGAACTAGGTCATCCAGGACAGTGCATACATTGA had a PBM binding z-score of 2.06.

AGATCGAGGGCAATGAGTTGATAGCACGGGTGGC: the PBM binding z-score stood at 0.0154.
